Screens (PubChem)
This is a sample that favours compounds with a hit; in the whole collection about 18% have one here.
IL1B secr inh: inflammasome signaling inhibition, IL-1 beta readout | activity change, % at 57.5 µM | 360,000 compounds, 4.7% hits | THP-1 LPS/ATP IL-1B secretion, AlphaLISA, 16 h; stronger effect = lower value; in the data active = activity change below about -50%; inconclusive = mostly about -30% to -49%
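Secreted IL-1B measured by AlphaLISA bead assay after 16 h compound exposure of THP-1 cells; compounds (final up to 57.5 uM) added 1 h before LPS (250 ng/mL) and ATP (1.25 mM) stimulation; lower signal means less secretion.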
TDP1 cell CPT: DT40-hTDP1 cell growth loss with CPT; chicken DT40 Tdp1-/-;hTDP1 cells + 20 nM CPT, ATP luminescence, 48 h; Potency, µM (doses to about 46.2 µM), usual class: inhibitors; 420,000 compounds, 12% hits; note: nearly all actives have a fitted effect of over 55% in size
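Cell growth measured by CellTiter-Glo luminescence after a minimum 48 h, 37 C compound exposure with 20 nM CPT in Tdp1-knockout DT40 cells stably expressing hTDP1, seeded 400/well; qHTS titration format.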
TDP1 cell noCPT: qHTS for Inhibitors of human tyrosyl-DNA phosphodiesterase 1 (TDP1): qHTS in cells in absence of CPT | DT40 Tdp1-/- hTDP1 cells, no CPT, ATP luminescence, 48 h | Potency, µM (doses to about 46.2 µM), actives largely listed as inhibitors | 420,000 compounds, 15% hits; note: nearly all actives have a fitted effect of over 55% in size
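Readout: luminescence from CellTiter-Glo after 30 min in the dark at RT. Cells: DT40 Tdp1-/- with stable hTDP1, 400/well. Exposure: compounds alone, ≥48 hr, 37 °C.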
HepG2 tox: HepG2 cytotoxicity, counter-screen for TGF-b inhibitors | Potency, µM (highest dose often 46.1 µM), actives largely listed as cytotoxic | HepG2 CAGA-GFP viability, ATP luminescence, 18 h | 410,000 compounds, 0.76% hits
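CellTiter-Glo luminescence gave cytotoxicity after 18 hours at 37 degrees C. The cells were HepG2 CAGA-GFP in 1% FBS DMEM, stimulated with 500 pg/mL TGF-beta after compound addition. %Activity was normalised to no-cell wells (complete cell-killing) and DMSO (no toxicity), and curves were fitted and classified.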
TGFb inhibitor: blocks TGF-b signaling | Potency, µM (series often up to 46.1 µM), actives largely listed as inhibitors | AID 588855 | HepG2 CAGA-GFP TGF-b/SMAD3 reporter, GFP fluorescence, 18 h; TGF-beta stimulated, 500 pg/mL final | 410,000 compounds, 1.2% hits; note: nearly all actives have a fitted effect of over 65% in size
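Per well, imaged GFP fluorescence of HEPG2 CAGA-GFP cells gives the signal; cells get compound, then TGF-beta (500 pg/mL final), 18 h at 37 degrees C; %Activity versus -TGF-beta and +DMSO controls.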
TDP1 block: TDP1 (human) enzyme inhibition | Q9NUW8 | recombinant TDP1, AlphaScreen DNA substrate cleavage | Potency, µM (titrated, usually from 130 µM), hits mostly inhibitors | 350,000 compounds, 0.28% hits | AID 485290; note: nearly all actives have a fitted effect of over 40% in size
Target sequence (Q9NUW8 whole entry, looked up): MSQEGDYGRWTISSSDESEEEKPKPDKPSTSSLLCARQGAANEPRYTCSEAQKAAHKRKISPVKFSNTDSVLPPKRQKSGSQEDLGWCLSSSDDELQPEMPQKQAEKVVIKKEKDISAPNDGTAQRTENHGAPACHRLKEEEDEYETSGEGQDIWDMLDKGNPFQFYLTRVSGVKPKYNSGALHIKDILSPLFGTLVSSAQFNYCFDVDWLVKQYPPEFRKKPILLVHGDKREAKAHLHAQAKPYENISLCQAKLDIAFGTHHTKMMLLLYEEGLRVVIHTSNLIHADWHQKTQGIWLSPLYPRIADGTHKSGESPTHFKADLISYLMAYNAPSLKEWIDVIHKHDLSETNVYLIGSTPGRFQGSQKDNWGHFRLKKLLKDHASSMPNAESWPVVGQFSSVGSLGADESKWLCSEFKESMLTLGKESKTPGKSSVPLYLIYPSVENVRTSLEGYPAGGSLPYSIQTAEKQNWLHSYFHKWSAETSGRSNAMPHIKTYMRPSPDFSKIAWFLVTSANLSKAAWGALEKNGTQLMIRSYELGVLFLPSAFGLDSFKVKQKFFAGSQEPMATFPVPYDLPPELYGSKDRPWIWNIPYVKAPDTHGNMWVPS
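AlphaScreen read-out: signal falls as enzyme removes the 3' tyrosine-FITC from a 5'-biotinylated DNA oligo (15 nM, 5 min, RT). Enzyme was E. coli-made recombinant Tdp1 at 1 nM, exposed to compound for 15 min beforehand; beads 10 ug/ml, 10 min.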
Of the large screens only hits and unclear results are named; the others gave an inactive call. Unless noted, calls come from the whole dose curve; as a rule, active = well fitted curve in the direction sought with a large enough effect; inconclusive = small, poorly fitted or top-dose-only effect, or another doubt; inactive = no such curve, though single readings can be large; an effect the other way counts as inactive or inconclusive.

COc1ccc(OC)c(NC(=O)c2cccc(NC(=O)c3ccccc3)c2)c1	IL1B secr inh -57, TDP1 cell CPT inconclusive, TDP1 cell noCPT inconclusive (no result: TDP1 block)
COc1ccccc1NS(=O)(=O)c1cc(NC(=O)c2cc[n+]([O-])cc2)ccc1N1CCCC1	TDP1 cell CPT inconclusive, TDP1 cell noCPT inconclusive
CC(CCCC(C)(C)O)NC(=O)c1cc(COc2ccc3ncccc3c2)on1 (stereo not drawn)	TDP1 cell CPT 8.2µM, TDP1 cell noCPT 4.6µM
Cc1cc(C)cc(NC(=O)CSc2nc3c(c(=O)[nH]2)CN(Cc2ccc(F)cc2)CC3)c1	TGFb inhibitor inconclusive
O=C1C=CC(=C(c2ccc(O)cc2)c2ccc(O)cc2)C=C1	IL1B secr inh -100, TDP1 cell CPT 9.2µM, TDP1 cell noCPT 2.3µM, HepG2 tox 10µM, TGFb inhibitor inconclusive
Cn1c(=O)[nH]c(=O)c2c1nc(Br)n2C/C=N/NC(=O)c1ccccc1	none (no result: IL1B secr inh)
CCOC(=O)c1cnc2c(C)c(Cl)ccc2c1NCCc1ccc(OC)c(OC)c1	TDP1 cell CPT inconclusive, TDP1 cell noCPT 16µM (no result: IL1B secr inh, TDP1 block)
O=C(CCS(=O)(=O)c1ccc(F)cc1)Nc1nnc(-c2ccc(F)cc2)o1	IL1B secr inh inconclusive, TDP1 cell CPT 13µM, TDP1 cell noCPT 16µM, TGFb inhibitor inconclusive
COc1ccc(N2CCN(C(c3cccc(OC)c3OC)c3nnnn3C3CCCC3)CC2)cc1 (stereo not drawn)	IL1B secr inh inconclusive, TDP1 cell CPT inconclusive, TDP1 cell noCPT inconclusive
Cc1ccc(C(=O)N2CCN(c3ccc(NC(=S)NC(=O)c4cccs4)cc3)CC2)cc1	IL1B secr inh -54.5, TDP1 cell CPT inconclusive, TDP1 cell noCPT 20.6µM
CC(Oc1ccc(Cl)cc1)C(=O)N(C)CC(=O)Nc1ccc(N2CCOCC2)cc1 (stereo not drawn)	TDP1 cell CPT inconclusive
O=[N+]([O-])c1ccc(-c2ccc(/C=N/c3c(-c4ccco4)nc4ccccn34)o2)cc1	TDP1 cell CPT 21µM, TDP1 cell noCPT 7.3µM
CCOC(=O)c1cccc(NC(=O)N2CC=C(c3c[nH]c4ccccc34)CC2)c1	TDP1 cell CPT inconclusive, TDP1 cell noCPT 21µM (no result: IL1B secr inh)
FC(F)(F)c1nc2ccccc2n2c(-c3c(Cl)cccc3Cl)nnc12	TDP1 cell CPT 26µM, TDP1 cell noCPT 21µM
CC(=O)C[C@H](O)CC(=O)[C@H]1OC(=O)CC/C=C\Cc2ccccc21	none
CCOC(=O)c1ccccc1NC(=O)CN1CCCN(Cc2cc(C)ccc2C)S1(=O)=O	TDP1 cell CPT 21µM, TDP1 cell noCPT 21µM, TGFb inhibitor inconclusive (no result: IL1B secr inh)
CN1C(C(=O)NCCc2cccs2)CC2Cn3c(nc4cc5ccccc5cc43)C21 (stereo not drawn)	TDP1 cell noCPT inconclusive, TGFb inhibitor inconclusive
CCC(=O)N1CCc2cc(S(=O)(=O)CCC(=O)N3CCN(c4ccc(F)cc4)CC3)ccc21	TDP1 cell CPT 21µM, TDP1 cell noCPT 23µM
Cc1ccc(-n2nc3cc(C)c(NC(=O)COc4ccccc4)cc3n2)cc1	none (no result: IL1B secr inh)
Cc1cccc(C(=O)N/N=C/c2ccc(OCC(=O)N3CCCCC3)cc2)c1	TDP1 cell CPT inconclusive
COc1ccc(N(C(=O)c2cnccn2)C(C(=O)NC2CCCCC2)c2ccc(Cl)cc2)cc1 (stereo not drawn)	none (no result: TDP1 block)
Cc1cccn2cc(-c3ccc(NC(=O)Cc4ccccc4)cc3)nc12	TDP1 cell CPT inconclusive, TDP1 cell noCPT inconclusive, TGFb inhibitor inconclusive (no result: TDP1 block)
COC(=O)c1ccc(C(=O)OC)c(NC(=O)CN2CCN(c3ccccc3)CC2)c1	TDP1 cell CPT inconclusive
CCc1ccc(S(=O)(=O)c2nnn3c2nc(Nc2ccc(NC(C)=O)cc2)c2sccc23)cc1	TDP1 cell CPT 23µM, TDP1 cell noCPT inconclusive (no result: IL1B secr inh, TDP1 block)
Cc1cc(NC(=O)c2ccc3c(c2)C(=O)N(C2CCCCC2)C3=O)no1	TDP1 cell CPT inconclusive, TDP1 cell noCPT 15µM
COc1ccc(CCN2C(=O)N(c3ccc(C)cc3)C(=O)C2CC(=O)Nc2ccc(OC)cc2)cc1 (stereo not drawn)	TDP1 cell CPT 20.6µM, TDP1 cell noCPT inconclusive (no result: IL1B secr inh)
Cc1ccc(NC(=O)COc2ccccc2C(=O)Nc2ccccc2)cc1Cl	none
CSc1ncccc1C(=O)Nc1ccc(OC(F)(F)F)cc1	TDP1 cell CPT inconclusive, TDP1 cell noCPT 15µM
